High-throughput results (PubChem BioAssay)
A selection: hits, their analogues and other compounds. The true share with any hit is near 10%.
Six1-Eya2 inh: blocks human Six1 binding to Eya2; Q15475+O00167; AlphaScreen GST-Six1/His-Eya2 binding, biochemical; hits give low values; activity change, % (test concentration not listed); hit rate 0.56% among 360,000; in the data active means activity change below about -65%; inconclusive means mostly about -30% to -63%; further: on the % scale 0 is the no-effect control and ±100 the full control effect
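Compounds are tested against tagged Six1 and Eya2 proteins bridged by glutathione donor and nickel acceptor beads; after a one-hour incubation at 37 °C without light, AlphaScreen emission is recorded.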
JMJD2A Tudor: JMJD2A Tudor domain (human) inhibition. O75164. AlphaScreen JMJD2A-Tudor / H3K4me3 peptide binding. Potency, µM (series often up to 114 µM), for inactives: at the highest dose activity change, negative = inhibition, hits mostly inhibitors. hit rate 4.4% among 390,000; further: potency means the concentration at half of the fitted maximal effect; on the % scale 0 is the no-effect control and ±100 the full control effect; nearly all actives have a fitted effect of over 50% in size
G9a inh: blocks human histone lysine methyltransferase G9a; Q96KQ7; G9a H3K9 monomethylation, AlphaScreen, 2 h; Potency, µM (titrated, usually from 102 µM), without a hit: top-dose activity, negative = inhibition, most hits filed as inhibitors; hit rate 8.8% among 350,000; AID 504332; further: potency means the concentration at half of the fitted maximal effect; on the % scale 0 is the no-effect control and ±100 the full control effect; nearly all actives have a fitted effect of over 75% in size
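Readings reflect AlphaScreen signal from monomethyl-H3K9 antibody detection. HMT at 20 nM; substrate b-H3K9 500 nM; cofactor SAM 20 uM; 2 h RT reaction; compounds tested as titrations in qHTS with 15 min preincubation.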
HP1b binding inh: blocks HP1-beta chromodomain binding to methylated histone tails. P83916. AlphaScreen HP1-beta / biotin-H3K9me3 peptide binding. Potency, µM (titrated, usually from 114 µM), without a hit: top-dose activity change, negative = inhibition, hits mostly inhibitors. hit rate 0.56% among 390,000; further: potency means the concentration at half of the fitted maximal effect; nearly all actives have a fitted effect of over 70% in size
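HP1-beta protein (50 nM final) preincubated 30 min at room temperature with biotinylated H3(1-18)K9me3 peptide (50 nM) in PBS pH 7.4, 0.01% Tween-20, then compound added for 30 min. AlphaScreen streptavidin donor/nickel chelate acceptor beads (10 ug/mL final), 30 min dark, luminescence read.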
CtBP-E1A inh: blocks the CtBP interaction with E1A | AlphaScreen GST-E1A/His-CtBP binding, 1536-well; hits give low values | activity change, % (no concentration beside the values) | hit rate 0.49% among 340,000 | AID 651724; in the data active means activity change below about -65%; inconclusive means mostly about -30% to -63%; further: on the % scale 0 is the no-effect control and ±100 the full control effect
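Protein mix (5X: 125 nM each GST-E1A, His-CtBP) was incubated with pinned compound 2 h at 37 deg C in dark, in 50 mM Tris pH 8.0 buffer with 300 mM NaCl. Glutathione donor and nickel acceptor beads followed; AlphaScreen signal read after 1 h.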
BAZ2B inh: BAZ2B (human) inhibition | hit rate 4.4% among 360,000 | Q9UIF8 | AlphaScreen BAZ2B-H3K14Ac peptide displacement | Potency, µM (doses to about 114 µM), inactives show at the top dose activity change, negative = inhibition, actives largely listed as inhibitors | AID 504333; further: potency means the concentration at half of the fitted maximal effect; on the % scale 0 is the no-effect control and ±100 the full control effect; nearly all actives have a fitted effect of over 60% in size
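Protein-peptide AlphaScreen: BAZ2B 50 nM, b-H3K14Ac 50 nM, 1x PBS pH 7.4 + 0.01% Tween-20. Preincubation 30 min RT; cpd 30 min RT (top 110 uM); beads 20 min RT, light-protected.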
* marks the source's active call; other numbers are inactive results; ? = inconclusive; . = no result given; [ ] = dose if it differs, or a comment. Unless noted, the call rests on the fitted dose curve; in most records, active means well fitted inhibition curve with a large enough effect; inconclusive means small, poorly fitted or top-dose-only effect; inactive means no such curve, though single readings can be large or run the other way.

SMILES	Six1-Eya2 inh	JMJD2A Tudor	G9a inh	HP1b binding inh	CtBP-E1A inh	BAZ2B inh
O=C(CC(=O)NC1CCCCC1)N/N=C/c1ccccc1[N+](=O)[O-]	-1.5	2.1%	44.7µM*	20.7%	5.6	4.0%
CC(C)c1onc(C(=O)N(C)Cc2ccccc2)c1[N+](=O)[O-]	4.6	1.0%	-6.3%[59 µM]	35.1%	0.0	?
Cc1ccc2nsnc2c1NC(=S)NC(=O)c1ccco1	-7.6	-27.5%	3.16µM*	-4.6%	-4.6	-27.0%
COc1ccc(OCC(=O)NNC(=S)NC(=O)C2CCCCC2)cc1	.	.	12.6µM*	.	.	-7.1%
COc1c(C)cc(S(=O)(=O)Nc2cccc(-c3ccc(N4CCOCC4)nn3)c2)c(C)c1C	.	-22.4%	9.2%[59 µM]	16.2%[57 µM]	.	-19.2%
Cc1ccc2oc(=O)n(CCNC(=O)Nc3ccc(C)c(F)c3)c2c1	.	-5.7%	11.1%[59 µM]	83.4%	.	-5.9%
Cc1ccccc1OCC(=O)NCC(c1ccc(Cl)cc1)N1CCCCC1 (stereo not drawn)	.	-13.9%	?	14.8%	.	-3.0%
Cc1nnc2ccc(-c3cccc(NC(=O)c4ccc(Br)o4)c3)nn12	?	-10.5%	?	11.2%	-65.3*	-25.1%
CCCNC(=O)C1CCN(S(=O)(=O)c2ccc3nc4c(c(C(=O)O)c3c2)CCCCC4)CC1	-6.8	-1.4%	-13.7%	45.3%	3.7	7.1%
CCOC(=O)C1CCN(C(=O)Cn2c(=O)oc3cc(S(=O)(=O)N4CCC(C)CC4)ccc32)CC1	.	-17.9%	6.0%[59 µM]	35.2%	.	-4.1%
COc1cc(/C=C2\C(=N)N3N=C(S(C)(=O)=O)SC3=NC2=O)cc(OC)c1OCCOc1ccccc1C	1.3	79.4µM*	?	?	0.9	56.2µM*
CCOC(=O)c1c(C)[nH]c(C)c1S(=O)(=O)NCc1cc(C)ccc1C	-10.8	?	?	16.8%	-5.4	50.1µM*
CC(C)c1ccc(NC(=O)CN2C(=O)C3(SCC(=O)N3c3ccc(F)cc3)c3ccccc32)cc1 (stereo not drawn)	.	-31.4%	-39.5%[59 µM]	4.6%	.	3.1%[57.1 µM]
CC(C)(C)N1C(=O)c2ccc(C(=O)O)cc2C1=O	5.3	-5.2%	55.5%[59 µM]	27.4%	7.1	0.9%
Cc1ccccc1C(=O)Nc1ccc(C(=O)OCc2cc(=O)n3c4c(sc3n2)CCCC4)cc1	.	-11.3%	?	33.5%	.	-13.0%
Cc1ccc(S(=O)(=O)n2nc(C)c(Br)c2C)c(C)c1C	11.9	57.6%	70.8µM*	139.4%	9.7	6.5%
Cc1ccc(C)c(OCCCCCn2ccnc2)c1	-2.9	?	?	1.2%	-14.9	?
CO/N=C(\C(=O)N[C@@H]1C(=O)N2C(C(=O)O)=C(COC(N)=O)CS[C@H]12)c1ccco1	7.4	25.1µM*	?	15.2%	-5.5	-6.0%
COC(=O)N1CCN(/[N+]([O-])=N/Oc2ccc([N+](=O)[O-])cc2[N+](=O)[O-])CC1	.	-12.4%	.	39.4%	.	.
COc1ccc(-c2c(C)nn3c(-c4ccccc4)cc(-c4ccccc4)nc23)cc1OC	.	-26.9%	?	?	.	?
O=C(NC(=S)Nc1ccc(N2CCCCC2)cc1)c1cccs1	-67.1*	35.5µM*	14.1µM*	39.8µM*	?	14.1µM*
CCOc1cccc(C2C(C(=O)c3ccc(C)o3)=C(O)C(=O)N2CCCn2ccnc2)c1 (stereo not drawn)	-10.8	?	0.0%[0.501 µM]	-5.0%	4.1	?
S=c1[nH]nc(C2CCCCC2)n1/N=C/c1cccs1	-8.7	50.1µM*	?	-20.8%	-25.6	-38.2%
